Measured values as given in PubChem BioAssay (NCATS).
Where “and” joins values, the source holds several entries; their conditions need not be identical. Identical values can stand only once. Inconclusive results are not listed. Where a structure was tested more than once in an assay, its records may differ in their call. Calls of active or inactive are those of the source. Unless noted, calls come from the whole dose curve; as a rule, active = well fitted curve in either direction with a large enough effect (not every such curve was filed as active); inconclusive = small, poorly fitted or top-dose-only effect, or another doubt; inactive = flat fitted curve, though single readings scatter.

Legend:
[1] = AP1 Signaling Pathway (AID 357);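 note: ME-180 reporter cells stimulated with EGF at its EC50 level; % is set by controls: 0 for no effect and ±100 for the full control effect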
Method in brief: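 Titration-series screen for positive or negative modulators of EC50 EGF-induced signaling in ME-180 cells carrying an AP-1-driven beta-lactamase reporter. After 5 hours at 37 degrees Celsius, CCF4 460nm/530nm emission ratio gave %Activity; AC50 values derived.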

[2] = Cell Viability - BJ (AID 421; calls by dose curve;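 note: potency is the fitted concentration of half-maximal effect; cells exposed to compound for 40 hours at 37 °C before readout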); settings: BJ fibroblast viability, qHTS
Method in brief: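 Cytotoxicity as drop in intracellular ATP (CellTiter-Glo, 20 min RT) after 40 hr compound exposure of BJ fibroblasts at 37 °C. Titrations scaled between DMSO and 100 uM tamoxifen, Hill-fitted for AC50.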

[3] = Cell Viability - MRC5 (AID 434; calls by dose curve;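 note: potency is the fitted concentration of half-maximal effect; potency reflects cytotoxicity seen as loss of intracellular ATP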); settings: MRC5 lung fibroblast viability, qHTS
Method in brief: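 AC50 values come from Hill-equation fits of intracellular ATP loss, measured by CellTiter-Glo luminescence. Normal lung fibroblasts (MRC5) had 40 hr compound treatment at 37 C, normalized between DMSO and 100 uM tamoxifen.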

[4] = Stat Signaling Pathway (AID 446);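 note: ME-180 cervical cancer cells given 40 pM IL-6 alongside compound; SIE-controlled beta-lactamase reporter measured as 460/530 nm FRET emission ratio; % is set by controls: 0 for no effect and ±100 for the full control effect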
Method in brief: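 FRET read-out (405 nm excitation, 460/530 nm emission) of a beta-lactamase reporter under a STAT-inducible element in ME-180 cervical carcinoma cells. Cells with compound receive 40 pM IL-6 for 5 h. Values are normalised to AC90 stimulation and AC90 JAK-inhibitor controls.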

[5] = Cell Viability - Jurkat (AID 426;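 active = dose-dependent loss of cell ATP signal giving a full or clear fitted curve, ranked by lower potency value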;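 note: potency is the fitted concentration of half-maximal effect; cells exposed to compound for 40 hours at 37 °C before ATP read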); settings: qHTS
Method in brief: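 Cells of the human T-cell leukemia line Jurkat (E6-1) are seeded at 5000 per well, treated with compound across a concentration range for 40 hours at 37 °C, then lysed with CellTiter-Glo; luminescence reports ATP.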

[6] = Cell Viability - Hek293 (AID 427;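 active = compounds whose dose-response curve shows a full or clear partial loss of cell viability, called from curve shape rather than a numeric limit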;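 note: potency is the fitted concentration of half-maximal effect; cells exposed to compound for 40 hours at 37 °C before reading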); settings: qHTS
Method in brief: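 Luminescent ATP content (CellTiter-Glo, 20 min at room temperature) was measured after a 40 hr, 37 °C compound exposure of HEK293 cells. AC50 values came from Hill-equation fits of qHTS concentration-response data normalized to DMSO and 100 uM tamoxifen.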

[7] = Cell Viability - SK-N-SH (AID 435; calls by dose curve;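 note: potency is the fitted concentration of half-maximal effect; compound exposure lasted 40 h at 37 °C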); settings: SK-N-SH neuroblastoma cell viability qHTS
Method in brief: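 CellTiter-Glo ATP luminescence, 20 min RT read; cells pre-plated 5 hr, compound 40 hr at 37 °C, 1500 cells/well, complete medium. Normalized DMSO = 0, 100 uM tamoxifen = 100% inhibition; Hill-fit AC50.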

[8] = NFAT Signaling Pathway (AID 444); settings: Jurkat NFAT-bla M1, carbachol, beta-lactamase ratio, 5 h;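 note: carbachol stimulus at about its EC50 of 1 µM final; % is set by controls: 0 for no effect and ±100 for the full control effect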
Method in brief: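 Read-out: CCF4 FRET ratio (460 nm/530 nm) after 1 h RT dye loading, used for %activity and AC50 from titration series. Cells: Jurkat NFAT-β-lactamase/M1 line, treated with compound plus 1 uM carbachol for 5 h, 37 °C.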

[9] = target: Cytochrome P450 1A2 (Homo sapiens) (UniProt P05177); assay: p450-cyp1a2 (AID 410; calls by dose curve; note: potency is the fitted concentration of half-maximal effect;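 for activity change, negative = inhibition: -100% = full effect of reference inhibitor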)
Chain of Cytochrome P450 1A2 (Homo sapiens) (P05177 whole entry, looked up): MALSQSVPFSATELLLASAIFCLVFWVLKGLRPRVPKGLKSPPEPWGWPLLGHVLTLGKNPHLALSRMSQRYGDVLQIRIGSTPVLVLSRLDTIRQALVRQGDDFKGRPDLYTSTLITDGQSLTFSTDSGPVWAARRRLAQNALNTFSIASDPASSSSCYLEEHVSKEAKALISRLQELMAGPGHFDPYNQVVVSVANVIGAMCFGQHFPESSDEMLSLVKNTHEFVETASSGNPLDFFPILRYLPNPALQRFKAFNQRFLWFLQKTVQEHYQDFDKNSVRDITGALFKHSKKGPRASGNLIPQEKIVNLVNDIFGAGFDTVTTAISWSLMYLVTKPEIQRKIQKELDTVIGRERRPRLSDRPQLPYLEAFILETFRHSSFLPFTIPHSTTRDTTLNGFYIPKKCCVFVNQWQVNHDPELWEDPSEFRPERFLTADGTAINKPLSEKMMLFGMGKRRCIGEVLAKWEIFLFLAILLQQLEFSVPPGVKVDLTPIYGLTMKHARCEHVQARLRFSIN
Method in brief: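 O-Demethylation of luciferin 6' methyl ether by human CYP1A2 is monitored as luciferase luminescence. Substrate sits at Km (100uM); enzyme is 20nM. Values are scaled to 57 uM furafylline as maximal inhibition.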

[10] = target: Lysosomal acid glucosylceramidase (Homo sapiens) (UniProt P04062); assay: Glucocerebrosidase-p2 (AID 348; in the data active = potency below about 10 µM; note: potency is the fitted concentration of half-maximal effect); settings: purified GBA, blue fluorogenic substrate, 40 min
Chain of Lysosomal acid glucosylceramidase (Homo sapiens) (P04062 whole entry, looked up): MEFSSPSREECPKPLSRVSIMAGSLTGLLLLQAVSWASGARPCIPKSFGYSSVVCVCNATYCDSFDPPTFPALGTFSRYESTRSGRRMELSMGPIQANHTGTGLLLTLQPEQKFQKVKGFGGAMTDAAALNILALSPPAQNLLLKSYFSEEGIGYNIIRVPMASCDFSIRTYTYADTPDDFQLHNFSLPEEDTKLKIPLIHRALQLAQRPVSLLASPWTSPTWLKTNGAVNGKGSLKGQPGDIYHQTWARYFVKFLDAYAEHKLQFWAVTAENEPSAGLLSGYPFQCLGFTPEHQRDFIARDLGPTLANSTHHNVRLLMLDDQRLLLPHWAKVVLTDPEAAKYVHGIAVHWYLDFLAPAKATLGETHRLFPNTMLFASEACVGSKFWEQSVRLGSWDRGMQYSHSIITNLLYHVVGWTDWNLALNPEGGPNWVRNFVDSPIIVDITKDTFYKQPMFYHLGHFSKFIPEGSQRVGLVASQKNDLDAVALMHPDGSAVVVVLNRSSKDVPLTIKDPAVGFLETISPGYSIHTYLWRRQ
Method in brief: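 Normal human glucocerebrosidase (0.2 nM) with blue fluorogenic substrate (80 uM final) in citrate/phosphate pH 5.9 with 10mM sodium taurocholate, 0.01% tween-20; 40 min RT, NaOH/glycine stop; fluorescence Ex 365/Em 440; AC50 from a titration from 0.6 nM upwards.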

CC(COc1ccccc1)N(CCCl)Cc1ccccc1 (centres undefined)
inactive: outcome [1] | Potency [2] > 92 µM | Potency [3] > 92 µM | outcome [4]

NS(=O)(=O)c1cc2c(cc1Cl)NCNS2(=O)=O
inactive: outcome [1] | Potency [2] > 92 µM | Potency [5] > 92 µM | Potency [6] > 92 µM | Potency [3] > 92 µM | Potency [7] > 92 µM | activity change, negative = inhibition ([8]; at 17.2 µM (top of the series)) 3.92% and 9.7% | activity change, negative = inhibition ([8]; at 38 µM (top of the series)) 0.292% | outcome [4]

Cn1c(=O)c2[nH]cnc2n(C)c1=O
inactive: outcome [1] | Potency [9] | Potency [2] > 92 µM | Potency [5] > 92 µM | Potency [6] > 92 µM | Potency [3] > 92 µM | Potency [7] > 92 µM | activity change, negative = inhibition ([8]; at 17.2 µM (top of the series)) -8.18% and -8.96% and 7.57% | activity change, negative = inhibition ([8]; at 38 µM (top of the series)) 8.38% | outcome [4]

O=c1[nH]cc(F)c(=O)[nH]1
inactive: outcome [1] | Potency [9] | Potency [2] > 92 µM | Potency [5] > 92 µM | Potency [6] > 92 µM | Potency [3] > 92 µM | Potency [7] 9.55 µM | activity change, negative = inhibition ([8]; at 38 µM (top of the series)) 18.8% | outcome [4]

COc1nc(C)nc(Cl)c1NC1=NCCN1
inactive: outcome [1] | Potency [9] | activity change, negative = inhibition ([8]; at 17.2 µM (top of the series)) -14.9% | activity change, negative = inhibition ([8]; at 38 µM (top of the series)) 10.4% | outcome [4]

CN1CCC(=C2c3ccccc3C=Cc3ccccc32)CC1
active: activity change, negative = inhibition ([8]; at 17.2 µM (top of the series)) -67.8%
inactive: outcome [1] | Potency [9] | outcome [4]

Cc1cn([C@H]2C=C[C@@H](CO)O2)c(=O)[nH]c1=O
inactive: outcome [1] | Potency [2] > 92 µM | Potency [5] > 92 µM | Potency [6] > 92 µM | Potency [3] > 92 µM | Potency [7] > 92 µM | activity change, negative = inhibition ([8]; at 17.2 µM (top of the series)) 6.73% | outcome [4]

Nc1nc2c(ncn2COC(CO)CO)c(=O)[nH]1
inactive: outcome [1] | Potency [9] | activity change, negative = inhibition ([8]; at 17.2 µM (top of the series)) 3.07% | activity change, negative = inhibition ([8]; at 38 µM (top of the series)) -0.352% | outcome [4]

Cn1ccc2cc3c(cc21)CCN3C(=O)Nc1cccnc1
active: Potency [9] 25.1 nM and 3.98 nM
inactive: outcome [1] | activity change, negative = inhibition ([8]; at 38 µM (top of the series)) -1.4% | outcome [4]

NCCS(=O)(=O)O
inactive: outcome [1] | Potency [2] > 92 µM | Potency [5] > 92 µM | Potency [6] > 92 µM | Potency [3] > 92 µM | Potency [7] > 92 µM | activity change, negative = inhibition ([8]; at 38 µM (top of the series)) 3.83% | outcome [4]

Nc1nnc(-c2cccc(Cl)c2Cl)c(N)n1
inactive: outcome [1] | Potency [9] | activity change, negative = inhibition ([8]; at 17.2 µM (top of the series)) -16.5% | activity change, negative = inhibition ([8]; at 38 µM (top of the series)) 15.4% | outcome [4]

CN1CCN(CCCN2c3ccccc3Sc3ccc(Cl)cc32)CC1
inactive: outcome [1] | activity change, negative = inhibition ([8]; at 17.2 µM (top of the series)) -28.9% | outcome [4]
active: Potency [9] 1 µM and 2.51 µM

O=C(Nc1ccc([N+](=O)[O-])cc1Cl)c1cc(Cl)ccc1O
inactive: outcome [1]
active: Potency [9] 3.98 µM and 1.26 µM | activity change, negative = inhibition ([8]; at 17.2 µM (top of the series)) -101% | activity change, negative = inhibition ([8]; at 38 µM (top of the series)) -89.8%

COc1ccc(CCN(C)CCCC(C#N)(c2ccc(OC)c(OC)c2)C(C)C)cc1OC (centres undefined)
inactive: outcome [1] | Potency [2] > 92 µM | Potency [6] > 92 µM | Potency [3] > 92 µM | Potency [7] > 92 µM | outcome [4]

CC(C)C(=O)Nc1ccc([N+](=O)[O-])c(C(F)(F)F)c1
active: Potency [9] 2 µM and 316 nM
inactive: outcome [1] | Potency [5] > 92 µM | Potency [6] 53.5 µM | Potency [3] > 92 µM | activity change, negative = inhibition ([8]; at 17.2 µM (top of the series)) -0.457% | activity change, negative = inhibition ([8]; at 38 µM (top of the series)) 9.16% | outcome [4]

CN(C)CCC=C1c2ccccc2C=Cc2ccccc21
inactive and 12.6 µM (active): Potency [9]
inactive: Potency [10] > 11.4 µM | outcome [4]
active: activity change, negative = inhibition ([8]; at 7.69 µM (top of the series)) -78.7%

Clc1ccc2c(c1)C(N1CCNCC1)=Nc1ccccc1O2
inactive: outcome [1] | outcome [4]
active: Potency [9] 12.6 µM and 3.98 µM

O=c1c(-c2ccc(O)cc2)coc2cc(O)cc(O)c12
inactive: outcome [1] | Potency [2] > 92 µM | Potency [6] > 92 µM | Potency [3] > 92 µM | activity change, negative = inhibition ([8]; at 38 µM (top of the series)) -8.04% | outcome [4]
active: Potency [9] 10 µM and 5.01 µM

CC[N+](CC)(CC)CCOc1cccc(OCC[N+](CC)(CC)CC)c1OCC[N+](CC)(CC)CC
inactive: outcome [1] | Potency [9] | activity change, negative = inhibition ([8]; at 17.2 µM (top of the series)) -15.9% | activity change, negative = inhibition ([8]; at 38 µM (top of the series)) -22% | outcome [4]

Nc1c2c(nc3ccccc13)CCCC2
active: Potency [9] 3.16 µM and 794 nM and 501 nM
inactive: outcome [1] | Potency [2] > 92 µM | Potency [6] > 92 µM | Potency [3] > 92 µM | Potency [7] > 92 µM | outcome [4]
